How the values were obtained:
[1] = biological target: Tyrosine-protein kinase Fyn (Homo sapiens) (UniProt P06241); conditions: at 1 µM
[2] = biological target: Tyrosine-protein kinase HCK (Homo sapiens) (UniProt P08631); conditions: at 0.1 µM
[3] = biological target: Tyrosine-protein kinase HCK (Homo sapiens) (UniProt P08631); conditions: at 1 µM
[4] = biological target: Insulin-like growth factor 1 receptor (Homo sapiens) (UniProt P08069); conditions: at 0.1 µM
[5] = biological target: Insulin-like growth factor 1 receptor (Homo sapiens) (UniProt P08069); conditions: at 1 µM
[6] = biological target: Insulin receptor (Homo sapiens) (UniProt P06213); conditions: at 0.1 µM
Chain of Insulin receptor (Homo sapiens) (P06213 28-758 limits assumed): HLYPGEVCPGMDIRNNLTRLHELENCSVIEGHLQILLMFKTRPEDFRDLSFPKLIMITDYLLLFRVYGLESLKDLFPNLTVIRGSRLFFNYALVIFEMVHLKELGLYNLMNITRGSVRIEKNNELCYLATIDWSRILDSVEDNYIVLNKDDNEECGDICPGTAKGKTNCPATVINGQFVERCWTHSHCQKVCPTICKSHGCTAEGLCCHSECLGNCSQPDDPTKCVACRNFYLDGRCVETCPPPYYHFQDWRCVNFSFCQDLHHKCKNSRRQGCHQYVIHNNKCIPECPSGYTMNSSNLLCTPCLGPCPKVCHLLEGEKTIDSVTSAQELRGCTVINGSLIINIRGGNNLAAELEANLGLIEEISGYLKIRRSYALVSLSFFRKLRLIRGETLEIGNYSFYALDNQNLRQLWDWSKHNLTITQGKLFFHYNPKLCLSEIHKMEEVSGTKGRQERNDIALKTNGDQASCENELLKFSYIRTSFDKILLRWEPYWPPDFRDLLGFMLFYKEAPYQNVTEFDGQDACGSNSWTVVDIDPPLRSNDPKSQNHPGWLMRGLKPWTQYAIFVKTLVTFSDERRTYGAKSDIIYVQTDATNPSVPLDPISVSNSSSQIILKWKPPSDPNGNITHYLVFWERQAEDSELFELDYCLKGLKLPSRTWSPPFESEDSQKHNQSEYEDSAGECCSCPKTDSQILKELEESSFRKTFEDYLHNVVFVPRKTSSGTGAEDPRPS
Chain of Insulin receptor (Homo sapiens) (P06213 763-1382 limits assumed): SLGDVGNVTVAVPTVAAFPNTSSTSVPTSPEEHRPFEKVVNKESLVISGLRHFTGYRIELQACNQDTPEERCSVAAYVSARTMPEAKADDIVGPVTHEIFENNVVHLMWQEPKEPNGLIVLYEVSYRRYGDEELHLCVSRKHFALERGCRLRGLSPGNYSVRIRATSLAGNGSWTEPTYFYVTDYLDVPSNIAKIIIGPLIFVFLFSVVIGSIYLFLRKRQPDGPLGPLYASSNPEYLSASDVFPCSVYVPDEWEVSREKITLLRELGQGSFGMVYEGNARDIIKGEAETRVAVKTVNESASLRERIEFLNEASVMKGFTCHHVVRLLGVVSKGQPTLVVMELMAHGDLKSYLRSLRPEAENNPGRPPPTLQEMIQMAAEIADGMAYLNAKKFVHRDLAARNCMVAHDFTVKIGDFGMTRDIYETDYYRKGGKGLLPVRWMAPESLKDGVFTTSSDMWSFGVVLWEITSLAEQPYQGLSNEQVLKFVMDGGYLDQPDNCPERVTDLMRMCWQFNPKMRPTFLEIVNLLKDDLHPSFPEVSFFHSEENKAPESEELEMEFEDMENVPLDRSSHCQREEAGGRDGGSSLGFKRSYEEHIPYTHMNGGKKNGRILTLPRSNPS

[7] = biological target: Insulin receptor (Homo sapiens) (UniProt P06213); conditions: at 1 µM
[8] = biological target: Insulin receptor-related protein (Homo sapiens) (UniProt P14616); conditions: at 0.1 µM
Chain of Insulin receptor-related protein (Homo sapiens) (P14616 27-742 limits assumed): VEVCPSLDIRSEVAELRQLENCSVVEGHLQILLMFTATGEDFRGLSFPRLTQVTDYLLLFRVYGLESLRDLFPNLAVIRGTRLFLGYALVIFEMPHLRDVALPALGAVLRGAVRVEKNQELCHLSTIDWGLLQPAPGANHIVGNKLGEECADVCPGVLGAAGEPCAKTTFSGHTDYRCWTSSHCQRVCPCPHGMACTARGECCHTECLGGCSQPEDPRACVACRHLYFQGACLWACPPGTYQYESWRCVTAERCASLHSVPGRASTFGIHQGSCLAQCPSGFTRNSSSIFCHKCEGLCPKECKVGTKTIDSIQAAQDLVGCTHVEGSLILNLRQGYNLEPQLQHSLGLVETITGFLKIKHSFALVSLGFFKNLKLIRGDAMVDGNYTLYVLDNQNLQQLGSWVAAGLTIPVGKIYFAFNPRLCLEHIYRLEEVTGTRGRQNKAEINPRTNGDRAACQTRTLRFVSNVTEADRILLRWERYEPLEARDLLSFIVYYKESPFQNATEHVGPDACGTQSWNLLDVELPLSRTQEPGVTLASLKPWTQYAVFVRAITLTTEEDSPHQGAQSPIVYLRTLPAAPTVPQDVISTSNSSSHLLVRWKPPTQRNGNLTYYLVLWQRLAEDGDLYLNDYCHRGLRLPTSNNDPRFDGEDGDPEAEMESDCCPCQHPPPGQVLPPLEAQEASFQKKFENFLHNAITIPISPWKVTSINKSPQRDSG
Chain of Insulin receptor-related protein (Homo sapiens) (P14616 747-1297 limits assumed): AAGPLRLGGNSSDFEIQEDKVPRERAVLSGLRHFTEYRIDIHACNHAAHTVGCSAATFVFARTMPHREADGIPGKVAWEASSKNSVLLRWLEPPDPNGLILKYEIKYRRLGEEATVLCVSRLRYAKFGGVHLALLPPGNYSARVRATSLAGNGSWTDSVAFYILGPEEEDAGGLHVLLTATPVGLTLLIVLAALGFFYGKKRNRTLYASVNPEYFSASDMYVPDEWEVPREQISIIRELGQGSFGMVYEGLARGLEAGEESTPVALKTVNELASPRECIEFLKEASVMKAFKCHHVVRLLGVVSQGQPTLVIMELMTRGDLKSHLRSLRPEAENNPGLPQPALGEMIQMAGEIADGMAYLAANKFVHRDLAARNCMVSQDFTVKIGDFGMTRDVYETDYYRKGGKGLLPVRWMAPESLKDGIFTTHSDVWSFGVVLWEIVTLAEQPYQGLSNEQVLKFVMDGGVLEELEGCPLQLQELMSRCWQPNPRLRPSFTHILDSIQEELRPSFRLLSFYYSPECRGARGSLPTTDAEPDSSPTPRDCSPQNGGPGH

[9] = biological target: Insulin receptor-related protein (Homo sapiens) (UniProt P14616); conditions: at 1 µM
[10] = biological target: T1, Tyrosine-protein kinase ITK/TSK (Homo sapiens) (UniProt Q08881); conditions: at 0.1 µM
T1 sequence (whole entry): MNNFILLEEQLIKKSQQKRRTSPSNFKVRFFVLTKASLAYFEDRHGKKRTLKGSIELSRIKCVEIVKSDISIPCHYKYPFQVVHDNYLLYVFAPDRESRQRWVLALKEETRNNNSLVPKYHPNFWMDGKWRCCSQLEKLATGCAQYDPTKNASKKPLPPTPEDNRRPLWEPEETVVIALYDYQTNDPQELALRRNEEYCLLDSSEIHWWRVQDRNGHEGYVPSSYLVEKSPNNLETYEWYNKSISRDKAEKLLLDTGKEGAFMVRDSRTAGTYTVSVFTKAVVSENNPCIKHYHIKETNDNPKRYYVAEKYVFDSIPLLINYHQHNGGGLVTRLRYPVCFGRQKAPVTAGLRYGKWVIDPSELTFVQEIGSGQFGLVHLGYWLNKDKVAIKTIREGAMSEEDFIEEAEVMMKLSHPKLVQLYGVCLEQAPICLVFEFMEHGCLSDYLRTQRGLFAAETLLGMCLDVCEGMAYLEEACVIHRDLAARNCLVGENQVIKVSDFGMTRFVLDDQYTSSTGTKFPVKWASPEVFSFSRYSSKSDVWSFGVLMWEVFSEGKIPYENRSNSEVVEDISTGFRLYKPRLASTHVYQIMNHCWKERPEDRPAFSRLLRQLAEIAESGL

[11] = biological target: T1, Tyrosine-protein kinase ITK/TSK (Homo sapiens); conditions: at 1 µM
[12] = biological target: Tyrosine-protein kinase JAK1 (Homo sapiens) (UniProt P23458); conditions: at 0.1 µM
[13] = biological target: Tyrosine-protein kinase JAK1 (Homo sapiens) (UniProt P23458); conditions: at 1 µM
[14] = biological target: Tyrosine-protein kinase JAK2 (Homo sapiens) (UniProt O60674); conditions: at 0.1 µM
[15] = biological target: Tyrosine-protein kinase JAK2 (Homo sapiens) (UniProt O60674); conditions: at 1 µM
[16] = biological target: T2, Tyrosine-protein kinase JAK3 (Homo sapiens) (UniProt P52333); conditions: at 0.1 µM
T2 sequence (whole entry): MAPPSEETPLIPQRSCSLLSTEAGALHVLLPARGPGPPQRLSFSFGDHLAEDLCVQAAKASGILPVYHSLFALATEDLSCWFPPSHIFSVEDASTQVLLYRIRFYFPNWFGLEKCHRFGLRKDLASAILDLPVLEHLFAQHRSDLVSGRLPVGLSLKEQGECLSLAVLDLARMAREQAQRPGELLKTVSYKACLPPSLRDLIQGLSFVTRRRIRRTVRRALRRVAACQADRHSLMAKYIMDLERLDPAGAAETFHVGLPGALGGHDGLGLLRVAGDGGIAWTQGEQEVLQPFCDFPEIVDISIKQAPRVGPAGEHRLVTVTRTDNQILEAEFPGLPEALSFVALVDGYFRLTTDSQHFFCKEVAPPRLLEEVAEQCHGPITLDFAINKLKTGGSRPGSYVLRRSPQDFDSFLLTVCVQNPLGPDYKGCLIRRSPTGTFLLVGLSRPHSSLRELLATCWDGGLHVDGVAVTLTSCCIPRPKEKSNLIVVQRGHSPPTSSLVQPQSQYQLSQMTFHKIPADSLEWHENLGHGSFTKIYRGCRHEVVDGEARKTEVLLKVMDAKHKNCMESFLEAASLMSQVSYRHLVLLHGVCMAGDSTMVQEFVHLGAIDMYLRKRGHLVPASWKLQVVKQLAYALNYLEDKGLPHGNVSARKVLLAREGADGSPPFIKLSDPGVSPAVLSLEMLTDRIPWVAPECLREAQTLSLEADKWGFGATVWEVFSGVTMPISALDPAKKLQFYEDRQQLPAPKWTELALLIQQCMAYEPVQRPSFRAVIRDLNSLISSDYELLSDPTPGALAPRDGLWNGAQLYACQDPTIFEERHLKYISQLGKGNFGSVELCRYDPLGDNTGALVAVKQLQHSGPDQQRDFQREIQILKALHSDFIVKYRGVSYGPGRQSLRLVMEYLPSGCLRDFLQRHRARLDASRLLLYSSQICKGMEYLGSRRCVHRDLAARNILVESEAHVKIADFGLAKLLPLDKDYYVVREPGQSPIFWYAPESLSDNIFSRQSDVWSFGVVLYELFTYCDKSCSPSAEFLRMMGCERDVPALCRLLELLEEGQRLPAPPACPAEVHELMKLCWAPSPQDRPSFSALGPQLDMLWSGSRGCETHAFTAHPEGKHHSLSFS

[17] = biological target: T2, Tyrosine-protein kinase JAK3 (Homo sapiens); conditions: at 1 µM
[18] = biological target: Vascular endothelial growth factor receptor 2 (Homo sapiens) (UniProt P35968); conditions: at 0.1 µM
Chain of Vascular endothelial growth factor receptor 2 (Homo sapiens) (P35968 whole entry): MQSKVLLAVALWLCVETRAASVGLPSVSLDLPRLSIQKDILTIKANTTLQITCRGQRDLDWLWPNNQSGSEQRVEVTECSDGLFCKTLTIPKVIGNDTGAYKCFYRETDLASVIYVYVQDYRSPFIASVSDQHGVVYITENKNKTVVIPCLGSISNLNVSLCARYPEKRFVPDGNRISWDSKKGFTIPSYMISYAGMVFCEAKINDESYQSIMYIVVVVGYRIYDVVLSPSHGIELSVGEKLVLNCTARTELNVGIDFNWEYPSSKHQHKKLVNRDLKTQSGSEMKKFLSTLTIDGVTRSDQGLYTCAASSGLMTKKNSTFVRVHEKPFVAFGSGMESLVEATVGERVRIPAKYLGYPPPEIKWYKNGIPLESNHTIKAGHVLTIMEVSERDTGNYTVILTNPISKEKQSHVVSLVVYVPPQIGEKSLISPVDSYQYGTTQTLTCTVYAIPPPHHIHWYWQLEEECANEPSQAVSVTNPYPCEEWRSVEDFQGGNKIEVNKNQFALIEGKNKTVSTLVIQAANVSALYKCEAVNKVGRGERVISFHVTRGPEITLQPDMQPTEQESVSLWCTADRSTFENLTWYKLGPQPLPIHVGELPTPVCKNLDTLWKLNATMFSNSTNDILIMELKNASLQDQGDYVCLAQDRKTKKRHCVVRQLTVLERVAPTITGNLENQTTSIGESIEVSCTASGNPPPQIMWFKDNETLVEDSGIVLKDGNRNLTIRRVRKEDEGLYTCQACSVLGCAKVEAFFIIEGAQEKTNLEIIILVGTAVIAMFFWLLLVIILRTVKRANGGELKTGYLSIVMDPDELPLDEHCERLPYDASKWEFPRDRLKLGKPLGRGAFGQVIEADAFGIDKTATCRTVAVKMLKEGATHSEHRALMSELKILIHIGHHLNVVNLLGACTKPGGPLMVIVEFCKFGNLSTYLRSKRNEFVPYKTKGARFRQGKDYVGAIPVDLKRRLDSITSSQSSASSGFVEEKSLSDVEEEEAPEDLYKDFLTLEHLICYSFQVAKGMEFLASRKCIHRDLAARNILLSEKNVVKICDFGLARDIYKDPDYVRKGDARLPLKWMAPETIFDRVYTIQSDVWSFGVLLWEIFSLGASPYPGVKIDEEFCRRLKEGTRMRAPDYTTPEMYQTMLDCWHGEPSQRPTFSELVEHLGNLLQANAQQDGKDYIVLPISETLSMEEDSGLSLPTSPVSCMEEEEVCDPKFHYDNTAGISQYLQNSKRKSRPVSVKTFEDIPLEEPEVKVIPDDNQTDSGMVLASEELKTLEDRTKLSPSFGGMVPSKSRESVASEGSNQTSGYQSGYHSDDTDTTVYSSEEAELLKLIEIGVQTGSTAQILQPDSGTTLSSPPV

[19] = biological target: Vascular endothelial growth factor receptor 2 (Homo sapiens) (UniProt P35968); conditions: at 1 µM
[20] = biological target: Mast/stem cell growth factor receptor Kit (Homo sapiens) (UniProt P10721); conditions: at 0.1 µM;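 further: values are mean inhibition of KIT, from the GSK PKIS dataset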
Chain of Mast/stem cell growth factor receptor Kit (Homo sapiens) (P10721 whole entry): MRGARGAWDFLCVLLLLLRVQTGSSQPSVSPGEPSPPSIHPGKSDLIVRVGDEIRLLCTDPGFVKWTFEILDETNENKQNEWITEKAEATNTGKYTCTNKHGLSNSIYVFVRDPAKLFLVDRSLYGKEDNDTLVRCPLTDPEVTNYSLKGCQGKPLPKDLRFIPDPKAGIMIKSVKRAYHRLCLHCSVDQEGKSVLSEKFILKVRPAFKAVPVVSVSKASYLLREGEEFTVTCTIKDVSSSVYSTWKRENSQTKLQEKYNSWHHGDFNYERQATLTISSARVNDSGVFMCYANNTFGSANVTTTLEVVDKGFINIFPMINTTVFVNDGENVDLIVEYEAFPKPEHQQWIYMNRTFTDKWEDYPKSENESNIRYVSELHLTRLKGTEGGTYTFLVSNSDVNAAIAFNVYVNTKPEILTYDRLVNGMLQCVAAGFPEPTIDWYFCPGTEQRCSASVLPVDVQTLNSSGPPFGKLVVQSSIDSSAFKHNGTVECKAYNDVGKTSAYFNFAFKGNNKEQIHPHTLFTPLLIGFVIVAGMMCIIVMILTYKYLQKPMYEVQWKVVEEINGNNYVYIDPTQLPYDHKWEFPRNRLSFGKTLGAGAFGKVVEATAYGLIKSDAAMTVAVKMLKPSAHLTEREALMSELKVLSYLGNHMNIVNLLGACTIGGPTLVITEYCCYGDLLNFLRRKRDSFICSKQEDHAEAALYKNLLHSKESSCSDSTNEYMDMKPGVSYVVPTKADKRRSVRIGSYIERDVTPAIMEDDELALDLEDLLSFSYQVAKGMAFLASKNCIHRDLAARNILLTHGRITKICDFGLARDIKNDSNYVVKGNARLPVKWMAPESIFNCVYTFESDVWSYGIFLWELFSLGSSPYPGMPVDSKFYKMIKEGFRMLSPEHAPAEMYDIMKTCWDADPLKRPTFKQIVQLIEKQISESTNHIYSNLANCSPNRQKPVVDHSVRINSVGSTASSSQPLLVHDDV

SMILES	inhibition [1]	inhibition [2]	inhibition [3]	inhibition [4]	inhibition [5]	inhibition [6]	inhibition [7]	inhibition [8]	inhibition [9]	inhibition [10]	inhibition [11]	inhibition [12]	inhibition [13]	inhibition [14]	inhibition [15]	inhibition [16]	inhibition [17]	inhibition [18]	inhibition [19]	inhibition [20]
CCn1c(-c2nonc2N)nc2c(C#CCN)ncc(OCCCN)c21	-1.61%	0.79%	-3.58%	-5.07%	-6.11%	-5.48%	-4.01%	-0.39%	0.07%	0.2%	-1.36%	4.06%	13.7%	-1.01%	-1.7%	5.62%	4.64%	-3.31%	5.24%	-1.96%
Fc1ccc(-c2ncn(C3CCNCC3)c2-c2ccnc(Oc3ccccc3)n2)cc1	-3.36%	2.11%	1.98%	–	-4.15%	2.42%	3.05%	0.57%	0.22%	-3.91%	-3.42%	1.24%	-0.07%	-0.28%	-0.02%	-6.39%	-5.72%	4.3%	6.72%	0.89%
CCn1c(-c2nonc2N)nc2c(C#CC(C)(C)O)ncc(OCC3CCNCC3)c21	2.15%	2.07%	5.41%	-3.92%	-4.46%	2.75%	1.72%	2.1%	2.17%	-2.28%	-1.96%	4.7%	12.5%	0.61%	1.31%	-4.99%	-3.39%	34.8%	71.2%	4.46%
Cc1cc(-c2ccco2)cc(C)c1/C=C/c1cncc(-c2nn[nH]n2)c1	1.98%	1.62%	3.34%	-1.5%	1.06%	0.61%	0.42%	1.36%	-0.21%	-0.49%	0.9%	-0.35%	3.09%	0%	-0.44%	-1.94%	0.31%	-2.08%	-0.14%	-0.86%
NS(=O)(=O)c1ccc(N/C=C2\C(=O)Nc3ccc4ncsc4c32)cc1	9.66%	9.53%	28.9%	16%	19.4%	0.99%	11.7%	0.69%	4.17%	1.17%	8.24%	5.09%	26.8%	1.74%	11.1%	6.45%	54.4%	43.8%	75.3%	50%
NS(=O)(=O)c1ccc(-c2ccc3c(NC(=O)C4CC4)n[nH]c3c2)cc1	2.42%	4.22%	9.28%	0.89%	1.61%	1.23%	2.43%	3.82%	2.73%	1.9%	6.67%	1.47%	-1.13%	1.06%	2.65%	-0.06%	2.45%	3.61%	8.35%	3.61%
COc1cccc(-n2ncc3c(N/N=C/c4ccncc4)ncnc32)c1	73.8%	15.7%	59.2%	4.62%	4.88%	6.46%	7.36%	1.64%	5.33%	1.63%	5.47%	5.43%	15.3%	2.01%	13.5%	-0.96%	10.6%	28.8%	69.2%	13.5%
COc1cc(C=NNc2ncnc3c2cnn3Cc2ccccc2)ccc1O	4.87%	3.29%	33.7%	-3.54%	-1.6%	-3.1%	–	-3.04%	-4.41%	-1.61%	0.65%	-5.07%	3.34%	-1.56%	-0.04%	0.38%	3.71%	-1.08%	12.2%	-5.78%
Nc1nonc1-c1nc2cnccc2n1C1CCCCC1	4.39%	-1%	0.66%	-3.43%	-0.98%	-0.54%	-0.22%	-2.35%	-3.62%	-0.34%	0.48%	-2.62%	2.81%	-0.95%	-0.41%	-0.04%	3.98%	6.99%	46.3%	-1.47%
NC(=O)c1sc(-n2cnc3cc(C(F)(F)F)ccc32)cc1OCc1ccccc1Br	7.58%	2.82%	0.29%	-2.64%	0.95%	0.33%	1.77%	1.13%	-0.33%	-0.64%	1.42%	5.27%	5.31%	0.93%	-0.32%	-1.17%	0.71%	1.59%	4.43%	-1.21%
COc1cccc(COc2cc(-n3cnc4ccccc43)sc2C(N)=O)c1	2.15%	-1.32%	-0.98%	-3.85%	-1.64%	-3.2%	0.19%	-0.6%	-1.17%	-2.19%	0.54%	-1.14%	0.01%	-1.09%	-2.1%	-1.45%	-1.13%	-3.84%	3.07%	0.16%
CCn1c(-c2nonc2N)nc2c(C#CC(C)(C)O)nc(O[C@@H](CN)c3ccccc3)cc21	25%	0.41%	14.1%	-2.18%	-0.35%	1.17%	1.91%	-1.87%	-2.16%	0.11%	0.91%	-1.37%	4.4%	-0.3%	0.78%	0.59%	3.54%	86.8%	75.4%	-1.5%
COc1cc2c(cc1Nc1nc(Nc3ccsc3C(N)=O)c3cc[nH]c3n1)N(C(=O)CN(C)C)CCC2	6.09%	14%	16.6%	99.3%	101%	102%	99.9%	95.7%	97.3%	-1.24%	0.88%	3.36%	1.85%	3.45%	-0.28%	-2.19%	-1.7%	1.27%	5.32%	–
CCn1c(-c2nonc2N)nc2c(C#CC(C)(C)O)ncc(OC[C@@H]3CCCN3)c21	1.07%	-1.1%	1%	-4.88%	0.19%	0.85%	-1.35%	-1.3%	-0.44%	-1.58%	0.41%	0.75%	2.18%	-1.4%	-2.12%	-2.14%	0.33%	31.2%	81.3%	-1.26%

— ChEMBL document CHEMBL1961873, “Compounds: GSK PKIS; Assays: Nanosyn kinase panel” (2012)
